# Pf growth 96h: P. falciparum growth inhibition at 96 hour, primary screen for plastid delayed-death inhibitors; P. falciparum luciferase reporter growth, 96 h; Potency, µM (doses to about 28.7 µM), for inactives: top-dose activity change, negative = inhibition, most hits filed as inhibitors; hit rate 6.9% among 320,000; also: potency is read from the fitted curve at half-maximal effect; % is scaled to controls: 0 for no effect and ±100 for the full control effect
#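 Luminescence readout: decreased luciferase signal marks inhibited growth of reporter-expressing P. falciparum in infected red cells (2% hematocrit, 0.05% parasitemia final), exposed to compound two generations (96 h, 37 C, 5% CO2).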
# Cycloheximide cs: counter-screen hit for Shiga toxin inhibitors, cycloheximide | AID 2314 | max response, % | cell reporter, cycloheximide protein synthesis inhibition counterscreen | hit rate 12% among 300,000; in the data active = max response mostly above about 13%, no sharp cut-off; inactive = mostly below about 14%; also: read at 38.3 µM for the half of the compounds with a filed dose; 0% is about no effect
# Pf growth 48h: inhibits P. falciparum growth in the first generation, 48 h; P. falciparum luciferase growth in erythrocytes, 48 h; Potency, µM (doses to about 28.7 µM), for the others: top-dose activity change, negative = inhibition, actives largely listed as inhibitors; hit rate 5.9% among 310,000; AID 504832; also: potency is read from the fitted curve at half-maximal effect; % is scaled to controls: 0 for no effect and ±100 for the full control effect
#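 Parasite viability was followed by luminescence of a genomically integrated firefly luciferase. Cultures held 0.1% parasitemia at 2% hematocrit (final), incubated under 5% CO2 at 37 C.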
# Shiga inhibitor: Shiga toxin inhibition; inhibition, % at 38.7 µM; hit rate 9.2% among 290,000; Vero cells, Shiga toxin protein synthesis inhibition reporter; in the data active = inhibition mostly above about 28%, no sharp cut-off; inactive = mostly below about 43%; also: 0% is about no effect
# HCMV inh: human cytomegalovirus inhibition; HFF cells, HCMV-luciferase reporter, 72 h; active compounds read low; activity change, negative = inhibition, % at 57.5 µM; hit rate 4.5% among 410,000; AID 1259415; in the data active = activity change below about -60%; inconclusive = no clear call, values can overlap the other calls; inactive = above about -39%; also: % is scaled to controls: 0 for no effect and ±100 for the full control effect
#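 Screen run at 2 compound doses on HFFs infected with reporter HCMV, MOI 1 PFU/cell. Luciferase activity from cell lysates at 72 h post infection gave inhibition relative to buffer-only and Salinomycin wells.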
# * marks the source's active call; other numbers are inactive results; ? = inconclusive; · = no result given; [ ] = remark or other dose. Compounds with a hit are over-represented: about 20% of the library has one in this group of screens. Unless noted, calls follow the shape of the dose curve; as a rule, active = well fitted inhibition curve with a large enough effect; inconclusive = small, poorly fitted or top-dose-only effect, or another doubt; inactive = no such curve, though single readings can be large or run the other way.
SMILES,Pf growth 96h,Cycloheximide cs,Pf growth 48h,Shiga inhibitor,HCMV inh
Cc1ccccc1-n1c(SCC(=O)Nc2ccc(Cl)cc2F)nnc1-c1cc2occc2n1C,·,·,·,·,-22
CCN(CC(O)COCc1ccc(Cl)cc1)C1CCCCC1 (stereo not drawn),?,-8,10µM*,-6,-13
C=CCNc1sc(C(=O)c2ccc(C)cc2)c(N)c1C#N,?,-6,1%,-10,-21
C=CCn1c(C)cc(C(=O)CSc2nnc(NCc3ccccc3)s2)c1C,?,46*,-17%,57,1
Cc1ccccc1OCCn1c(CCNC(=O)C2CCCCC2)nc2ccccc21,·,-2,·,-5,30
COc1ccc(CCn2cnc(=O)c(C#N)c2C)cc1OC,16%,7,8%,2,13
O=C(NC12CC3CC(CC(C3)C1)C2)N1CCN(c2ccccn2)CC1,2%,-1,12µM*,14,-28
CN(CCc1ccccc1)C(=O)c1ccc(NC(=O)Cc2ccc(NC(=O)C3CCCN(C(=O)CCc4ccccc4)C3)cc2)cc1 (stereo not drawn),·,·,·,·,-71*
O=C1CN(C(=O)COC(=O)C2CCN(S(=O)(=O)c3ccccc3C(F)(F)F)CC2)c2ccccc2N1,·,1,3.7µM*,16,0
Cc1ccc(-c2c(CN3CCN(c4cccc(C(F)(F)F)c4)CC3)csc2C)cc1,·,·,·,·,-14
Cc1ccc(NC(=O)c2cccc(N3CCCS3(=O)=O)c2)cc1,·,·,·,·,42
CCSc1nc2c([nH]c3ccccc32)c(=O)n1-c1cccc(OC)c1,·,·,·,·,-63*
CC(C)CCNC(=O)C(c1ccc(O)cc1)N(Cc1cccs1)C(=O)C1COc2ccccc2O1 (stereo not drawn),47%,-2,?,-13,-94*
CCc1ccc(OC)c(S(=O)(=O)N2CCN(C(=O)c3ccco3)CC2)c1,?,-2,-2%,-7,47
CCN(CC)CCNc1nc(SC)nc2sc3c(c12)CCN(C)C3,?,-1,?,-6,-20
CC(C)Cn1c(=O)c(C(=O)NCc2ccccn2)c(O)c2ccccc21,-1%,0,12µM*,0,-22
CCOC(=O)c1ccc(Nc2nc3nonc3nc2Nc2cccc(C)c2C)cc1,·,·,·,·,-97*
Cc1ccc(-c2noc(CCC(=O)NCCCN3CCN(c4cccc(Cl)c4)CC3)n2)cc1,41%,-4,9.3µM*,-11,-26
CN(C)[C@@H]1C(=O)C(C(N)=O)=C(O)[C@@]2(O)C(=O)C3=C(O)c4c(O)ccc(Cl)c4[C@@](C)(O)C3C[C@@H]12 (stereo partly drawn),?,3,-24%,-2,57
COc1ccc2cc(C(=O)N3CCN(C)CC3)[nH]c2c1,229%,33*,167%,86*,68
COCCN1Cc2cc(=O)n3c([nH]c4ccccc43)c2C1=N,?,22*,?,39,90
Cc1cc(NC(=O)COC(=O)c2cccc(O)c2)no1,18%,6,26%,29,-65*
CCN(C(=O)c1coc(=O)c(Br)c1)c1ccc2c(c1)OCO2,?,27*,?,86*,-17
CCN(CC)S(=O)(=O)c1ccc2c(c1)N(CC(=O)N1CCN(c3cc(Cl)ccc3C)CC1)C(=O)CO2,·,·,·,·,7
CC(C)c1nc(C#N)c(NN)o1,18%,49*,28%,116*,-2
SMILES,Pf growth 96h,Cycloheximide cs,Pf growth 48h,Shiga inhibitor,HCMV inh
O=c1oc(-c2ccccc2F)nc2scc(-c3ccccc3)c12,?,21*,48%,32*,-38
O=C(CCSc1nc2ccccc2o1)Nc1ccccc1,15%,1,44%,4,-25
COc1cccc(-c2nnc3n2N=C(c2cc(OC)ccc2OC)CS3)c1,?,1,?,-19,-62*
COc1ccccc1/C=C1/SC(=O)N(CCC(=O)Nc2ccc(S(=O)(=O)Nc3nccs3)cc2)C1=O,13µM*,-2,-21%,-12,4
COc1ccc(CN(Cc2cccn2C)S(=O)(=O)c2ccc(F)cc2)cc1,?,3,?,-4,3
CN(Cc1ccc(Cl)c(Cl)c1)C(=O)c1ccccc1SCC(=O)N1CCCC1,?,·,?,·,-99*
CCOC(=O)c1c(NC(=O)c2cc(C)on2)sc(C)c1C,·,·,·,·,78
CC(=O)/C=C/c1ccccc1Oc1c(F)c(F)nc(F)c1F,9.3µM*,7,?,-5,-67*

# Screens deposited in PubChem by National Center for Advancing Translational Sciences (NCATS).
